Test results: the supplement of paper PMC8728848
About 410 targets per protein were measured; listed, in parts, are those with the strongest signals and a random draw of the rest.

Legend:
Experiment in all cases: glycan array binding signal (z-score within array); higher = stronger binding
Conditions in all cases: glycan notation: IUPAC condensed, linker removed
[1] = molecular target: Fuc(a1-2)Gal(b1-3)GalNAc(b1-3)Gal
Procedure, shortened: (§1)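 From the Consortium for Functional Glycomics database, 3228 arrays were curated, keeping only those whose protein sequence was available. Binding is given as a within-array Z-score averaged across arrays sharing a protein sequence and across linkers. Negative Z-scores can be read as non-binding.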

Fuc(a1-2)Gal(b1-4)GlcNAc = molecular target: Fuc(a1-2)Gal(b1-4)GlcNAc
Procedure, shortened: as §1

[2] = molecular target: Fuc(a1-2)Gal(b1-4)[Fuc(a1-3)]GlcNAc
Procedure, shortened: as §1

[3] = molecular target: Fuc(a1-2)Gal(b1-4)[Fuc(a1-3)]GlcNAc(b1-3)Gal(b1-4)[Fuc(a1-3)]GlcNAc(b1-3)Gal(b1-4)[Fuc(a1-3)]GlcNAc
Procedure, shortened: as §1

[4] = molecular target: Fuc(a1-2)[GalNAc(a1-3)]Gal(b1-4)[Fuc(a1-3)]GlcNAc
Procedure, shortened: as §1

[5] = molecular target: Gal(b1-3)GalNAc(b1-4)Gal(b1-4)Glc
Procedure, shortened: as §1

[6] = molecular target: Gal(b1-3)GlcNAc(b1-3)Gal(b1-3)GlcNAc
Procedure, shortened: as §1

[7] = molecular target: Gal(b1-4)GlcNAc(b1-2)Man(a1-3)Man(b1-4)GlcNAc(b1-4)GlcNAc
Procedure, shortened: as §1

[8] = molecular target: Gal(b1-4)GlcNAc(b1-2)Man(a1-3)[Gal(b1-4)GlcNAc(b1-2)Man(a1-6)]Man(b1-4)GlcNAc(b1-4)GlcNAc
Procedure, shortened: as §1

[9] = molecular target: Gal(b1-4)GlcNAc(b1-6)GalNAc
Procedure, shortened: as §1

Gal3S(b1-4)GlcNAc = molecular target: Gal3S(b1-4)GlcNAc
Procedure, shortened: as §1

Gal3S(b1-4)GlcNAc6S = molecular target: Gal3S(b1-4)GlcNAc6S
Procedure, shortened: as §1

Gal6S(b1-4)GlcNAc6S = molecular target: Gal6S(b1-4)GlcNAc6S
Procedure, shortened: as §1

Glc(a1-4)Glc = molecular target: Glc(a1-4)Glc
Procedure, shortened: as §1

[10] = molecular target: GlcNAc(a1-4)Gal(b1-4)GalNAc
Procedure, shortened: as §1

[11] = molecular target: GlcNAc(a1-4)Gal(b1-4)GlcNAc(b1-3)Gal(b1-4)GlcNAc
Procedure, shortened: as §1

[12] = molecular target: GlcNAc(b1-2)Man(a1-3)[GlcNAc(b1-2)Man(a1-6)]Man(b1-4)GlcNAc(b1-4)[Fuc(a1-6)]GlcNAc
Procedure, shortened: as §1

GlcNAc(b1-3)GalNAc = molecular target: GlcNAc(b1-3)GalNAc
Procedure, shortened: as §1

[13] = molecular target: GlcNAc(b1-3)[GlcNAc(b1-6)]Gal(b1-4)GlcNAc
Procedure, shortened: as §1

Kdn(a2-3)Gal(b1-3)GalNAc = molecular target: Kdn(a2-3)Gal(b1-3)GalNAc
Procedure, shortened: as §1

[14] = molecular target: Man(a1-2)Man(a1-6)[Man(a1-3)]Man(a1-6)[Man(a1-2)Man(a1-2)Man(a1-3)]Man(b1-4)GlcNAc(b1-4)GlcNAc
Procedure, shortened: as §1

[15] = molecular target: Neu5Ac(a2-3)Gal(b1-3)GlcNAc6S
Procedure, shortened: as §1

[16] = molecular target: Neu5Ac(a2-3)Gal(b1-4)GlcNAc(b1-6)[Neu5Ac(a2-3)Gal(b1-3)]GalNAc
Procedure, shortened: as §1

[17] = molecular target: Neu5Ac(a2-3)Gal(b1-4)GlcNAc6S
Procedure, shortened: as §1

[18] = molecular target: Neu5Ac(a2-3)Gal(b1-4)[Fuc(a1-3)]GlcNAc(b1-3)Gal(b1-4)GlcNAc
Procedure, shortened: as §1

[19] = molecular target: Neu5Gc(b2-6)Gal(b1-4)GlcNAc
Procedure, shortened: as §1

B1: GALT1 615 (Arabidopsis thaliana), Q8L7F9 (protein)
chain: DPMRGSHHHHHHGMASMTGGQQMGRDLYDDDDKSRLQKPYITAAASVVVTPNTTLPMEWLRITLPDFMKEARNTQEAISGDDIAVVSGLFVEQNVSKEEREPLLTWNRLESLVDNAQSLVNGVDAIKEAGIVWESLVSAVEAKKLVDVNENQTRKGKEELCPQFLSKMNATEADGSSLKLQIPCGLTQGSSITVIGIPDGLVGSFRIDLTGQPLPGEPDPPIIVHYNVRLLGDKSTEDPVIVQNSWTASQDWGAEERCPKFDPDMNKKVDDLDECNKMVGGEINRTSSTSLQSNTSRGVPVAREASKHEKYFPFKQGFLSVATLRVGTEGMQMTVDGKHITSFAFRDTLEPWLVSEIRITGDFRLISILA
- glycan array binding signal (z-score) [1]: 8.63
- glycan array binding signal (z-score) (Fuc(a1-2)Gal(b1-4)GlcNAc): -0.374
- glycan array binding signal (z-score) [2]: 4.77
- glycan array binding signal (z-score) [3]: 1.95
- glycan array binding signal (z-score) [4]: 1.82
- glycan array binding signal (z-score) [5]: -0.508
- glycan array binding signal (z-score) [6]: -0.271
- glycan array binding signal (z-score) [7]: -0.484
- glycan array binding signal (z-score) [8]: 0.081
- glycan array binding signal (z-score) [9]: -0.439
- glycan array binding signal (z-score) (Gal3S(b1-4)GlcNAc): -0.208
- glycan array binding signal (z-score) (Gal3S(b1-4)GlcNAc6S): -0.044
- glycan array binding signal (z-score) (Gal6S(b1-4)GlcNAc6S): -0.309
- glycan array binding signal (z-score) (Glc(a1-4)Glc): 3.74
- glycan array binding signal (z-score) [10]: 8
- glycan array binding signal (z-score) [11]: -0.46
- glycan array binding signal (z-score) [12]: 6.45
- glycan array binding signal (z-score) (GlcNAc(b1-3)GalNAc): -0.386
- glycan array binding signal (z-score) [13]: -0.348
- glycan array binding signal (z-score) (Kdn(a2-3)Gal(b1-3)GalNAc): -0.772
- glycan array binding signal (z-score) [14]: -0.415
- glycan array binding signal (z-score) [15]: -0.079
- glycan array binding signal (z-score) [16]: -0.225
- glycan array binding signal (z-score) [17]: -0.078
- glycan array binding signal (z-score) [18]: 0.904
- glycan array binding signal (z-score) [19]: -0.419
